In the supplement of paper PMC8728848:
Shown is part of a subset that was picked to be rich in the strongest signals.

Assays:
Experiment in all cases: glycan array binding signal (z-score within array); higher = stronger binding
Settings in all cases: glycan notation: IUPAC condensed, linker removed
[1] = biological target: Fuc(a1-2)Gal(b1-3)GalNAc(a1-3)[Fuc(a1-2)]Gal(b1-4)GlcNAc
In short: (§1)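 The binding signal is a Z-score computed within each array. Data were drawn from 3228 arrays in the Consortium for Functional Glycomics database, restricted to those with a known protein sequence. Scores were averaged over arrays of the same protein sequence at different concentrations or buffers, and over linkers, and negative values can be taken as non-binding.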

[2] = biological target: Fuc(a1-2)Gal(b1-3)[Fuc(a1-4)]GlcNAc(b1-2)Man(a1-3)[Fuc(a1-2)Gal(b1-3)[Fuc(a1-4)]GlcNAc(b1-2)Man(a1-3)]Man(b1-4)GlcNAc(b1-4)GlcNAc
In short: as §1

[3] = biological target: Fuc(a1-2)Gal(b1-3)[Fuc(a1-4)]GlcNAc(b1-3)[Gal(b1-4)GlcNAc(b1-6)]Gal(b1-4)Glc
In short: as §1

[4] = biological target: Fuc(a1-2)Gal(b1-4)Fuc(a1-3)]GlcNAc(b1-2)Man(a1-3)[Fuc(a1-2)Gal(b1-4)[Fuc(a1-3)]GlcNAc(b1-2)Man(a1-6)]Man(b1-4)GlcNAc(b1-4)GlcNAc
In short: as §1

[5] = biological target: Fuc(a1-2)Gal(b1-4)GlcNAc(b1-2)Man(a1-3)[Fuc(a1-2)Gal(b1-4)GlcNAc(b1-2)Man(a1-6)]Man(b1-4)GlcNAc(b1-4)GlcNAc
In short: as §1

[6] = biological target: Fuc(a1-2)[Gal(a1-3)]Gal(b1-3)GlcNAc
In short: as §1

[7] = biological target: Fuc(a1-2)[Gal(a1-3)]Gal(b1-4)GlcNAc(b1-3)GalNAc
In short: as §1

[8] = biological target: Fuc(a1-2)[GalNAc(a1-3)]Gal(b1-3)GlcNAc(b1-3)GalNAc
In short: as §1

[9] = biological target: Fuc(a1-3)[Gal(b1-4)]Glc6S
In short: as §1

[10] = biological target: Fuc(a1-3)[Gal(b1-4)]GlcNAc(b1-6)GalNAc
In short: as §1

[11] = biological target: Fuc(b1-3)GlcNAc
In short: as §1

[12] = biological target: Gal(a1-2)Gal
In short: as §1

[13] = biological target: Gal(a1-3)Gal
In short: as §1

[14] = biological target: Gal(a1-3)Gal(b1-3)GlcNAc
In short: as §1

[15] = biological target: Gal(a1-3)Gal(b1-4)Glc
In short: as §1

[16] = biological target: Gal(a1-3)Gal(b1-4)GlcNAc(b1-2)Man(a1-3)[Gal(a1-3)Gal(b1-4)GlcNAc(b1-2)Man(a1-6)]Man(b1-4)GlcNAc(b1-4)GlcNAc
In short: as §1

[17] = biological target: Gal(a1-4)GlcNAc
In short: as §1

[18] = biological target: Gal(b1-3)GalNAc(b1-4)[Neu5Ac(a2-3)]Gal(b1-4)Glc
In short: as §1

[19] = biological target: Gal(b1-3)GlcNAc(b1-2)Man(a1-3)[GlcNAc(b1-4)][Gal(b1-3)GlcNAc(b1-2)Man(a1-6)]Man(b1-4)GlcNAc(b1-4)GlcNAc
In short: as §1

[20] = biological target: Gal(b1-3)GlcNAc(b1-3)GalNAc
In short: as §1

[21] = biological target: Gal(b1-3)[Fuc(a1-4)]GlcNAc(b1-2)Man
In short: as §1

[22] = biological target: Gal(b1-3)[Fuc(a1-4)]GlcNAc(b1-2)Man(a1-3)[Gal(b1-3)[Fuc(a1-4)]GlcNAc(b1-2)Man(a1-6)]Man(b1-4)GlcNAc(b1-4)[Fuc(a1-6)]GlcNAc
In short: as §1

[23] = biological target: Gal(b1-3)[GlcNAc(b1-6)]GalNAc
In short: as §1

[24] = biological target: Gal(b1-4)GlcNAc(b1-2)Man(a1-3)[Gal(b1-4)GlcNAc(b1-2)Man(a1-6)][GlcNAc(b1-4)]Man(b1-4)GlcNAc(b1-4)[Fuc(a1-6)]GlcNAc
In short: as §1

[25] = biological target: Gal(b1-4)GlcNAc(b1-2)Man(a1-6)Man(b1-4)GlcNAc(b1-4)GlcNAc
In short: as §1

[26] = biological target: Gal(b1-4)GlcNAc(b1-2)[Gal(b1-4)GlcNAc(b1-6)]Man(a1-6)[GlcNAc(b1-4)][Gal(b1-4)GlcNAc(b1-2)[Gal(b1-4)GlcNAc(b1-4)]Man(a1-3)]Man(b1-4)GlcNAc(b1-4)[Fuc(a1-6)]GlcNAc
In short: as §1

[27] = biological target: Gal(b1-4)GlcNAc(b1-3)Gal(b1-3)GalNAc
In short: as §1

[28] = biological target: Gal(b1-4)GlcNAc(b1-3)Gal(b1-3)GlcNAc
In short: as §1

[29] = biological target: Gal(b1-4)GlcNAc(b1-3)Gal(b1-4)GlcNAc(b1-3)Gal(b1-4)GlcNAc(b1-3)Gal(b1-4)GlcNAc(b1-2)[Gal(b1-4)GlcNAc(b1-3)Gal(b1-4)GlcNAc(b1-3)Gal(b1-4)GlcNAc(b1-3)Gal(b1-4)GlcNAc(b1-6)]Man(a1-6)[Gal(b1-4)GlcNAc(b1-3)Gal(b1-4)GlcNAc(b1-3)Gal(b1-4)GlcNAc(b1-3)Gal(b1-4)GlcNAc(b1-2)Man(a1-3)]Man(b1-4)GlcNAc(b1-4)[Fuc(a1-6)]GlcNAc
In short: as §1

[30] = biological target: Gal(b1-4)GlcNAc(b1-3)Gal(b1-4)GlcNAc(b1-3)GalNAc
In short: as §1

B1: AT1G80310(18) (Arabidopsis thaliana), Q0WP36 (protein)
chain: METTTTPLLPGDRSRCGWLRRRLRLKNPLSSELSGAVGDLGTFIPIVLTLTLVSNLDLSTTLIFTGFYNIATGLLFDIPMPVQPMKSIAAVAVSESPHLTPSQIAAAGASTAATLLLLGATGAMSFLYNIIPLPVVRGVQLSQGLQFAFTAIKYVRFNYDTATLKPSSSPRIWLGLDGLILALAALLFIILSTGSGNDREAEDGDLAETSSNESQSRRRRLRLLSSIPSALIVFALGLVLCFIRDPSIFKDLKFGPSKFHILRISWDDWKIGFLRAAIPQIPLSVLNSVIAVCKLSNDLFDKELSATTVSISVGVMNLIGCWFGAMPVCHGAGGLAGQYRFGARSGLSVIFLGIGKLIVGLVFGNSFVRILSQFPIGILGVLLLFAGIELAMASKDMNSKEDSFIMLVCAAVSMTGSSAALGFGCGVVLYLLLKLRTLDCSSVTLFSRSSDESQVDSEAAPRDV
What does the source list for B1?
glycan array binding signal (z-score) [1]: -0.505; glycan array binding signal (z-score) [2]: -0.097; glycan array binding signal (z-score) [3]: -0.71; glycan array binding signal (z-score) [4]: 4.04; glycan array binding signal (z-score) [5]: 3.83; glycan array binding signal (z-score) [6]: 2.6; glycan array binding signal (z-score) [7]: -1.01; glycan array binding signal (z-score) [8]: 0.205; glycan array binding signal (z-score) [9]: 1.38; glycan array binding signal (z-score) [10]: 0.051; glycan array binding signal (z-score) [11]: -0.095; glycan array binding signal (z-score) [12]: 0.558; glycan array binding signal (z-score) [13]: 3.63; glycan array binding signal (z-score) [14]: 3.82; glycan array binding signal (z-score) [15]: -0.294; glycan array binding signal (z-score) [16]: -0.855; glycan array binding signal (z-score) [17]: 0.748; glycan array binding signal (z-score) [18]: -0.754; glycan array binding signal (z-score) [19]: 1.46; glycan array binding signal (z-score) [20]: 0.082; glycan array binding signal (z-score) [21]: 2.96; glycan array binding signal (z-score) [22]: -0.645; glycan array binding signal (z-score) [23]: 0.239; glycan array binding signal (z-score) [24]: 4.28; glycan array binding signal (z-score) [25]: -0.165; glycan array binding signal (z-score) [26]: 2.65; glycan array binding signal (z-score) [27]: -0.393; glycan array binding signal (z-score) [28]: 1.15; glycan array binding signal (z-score) [29]: -0.802; glycan array binding signal (z-score) [30]: -0.75
